# Data from ChEMBL document CHEMBL3988442, “University of Dundee, Small-Polar-MMV Screening Library” (2021).
# In all, about 48,000 compounds went through this assay and about 13,000 (27%) showed an effect of 50% or more. Some of the results follow.
# System: Wolbachia pipientis
# Test: Anti-Wolbachia Cell-Based Screen
# Format: functional
# Set-up: scale not given: in the data most compounds retested in dose-response had high values
# Details: 5 µM
row,Structure (SMILES),Percent Effect [%]
1,COCC(=O)N1CCCn2c(CN3CCOCC3)nnc2C1.O=C(O)C(F)(F)F,114.9
2,Cc1noc(CNc2ccccc2C(=O)N2CCCC(O)C2)n1 (stereo unspecified),-16.45
3,CCc1cc(NCCNC(C)=O)nc(N2CCCC2)n1,3.61
4,Cc1ccccc1C(NC(=O)Cn1cc(C2CC2)nn1)C1CC1 (stereo unspecified),6.908
5,Cc1cnn(C2CCCN(C(=O)COc3ccc(C(N)=O)cc3)C2)c1 (stereo unspecified),-8.397
6,CC(C)c1n[nH]c(C2CN(Cc3nnc(C4CC4)n3C)CCO2)n1 (stereo unspecified),4.048
7,CC(C)(C)c1nnc(CN2CCN(CC(O)c3ccccc3)CC2)o1 (stereo unspecified),-4.717
8,O=C([C@@H]1CCS(=O)(=O)[C@@H]2CN(c3ncccn3)C[C@@H]21)N1CCOCC1,104.7
9,CCOC(=O)NC1CCCN(c2cncc(Br)c2)C1 (stereo unspecified),-1.321
10,Cc1ccccc1N1CCN(C(=O)CSc2ccncc2)CC1=O,-3.872
11,CC(C)C1SCC(=O)Nc2c1cnn2-c1ccc(Cl)cc1 (stereo unspecified),114.3
12,CC(C)[C@@H]1CN(Cc2ccsc2)C[C@H]1NS(=O)(=O)N(C)C,12.46
13,CN(C)C(=O)CCC[S+]([O-])Cc1ccc(Cl)c(Cl)c1 (stereo unspecified),-0.5151
14,COc1ccc(C2(C(=O)NCc3c(C)ncc4c3CCNC4)CC2)cc1,-10.04
15,c1ccc(OCCN2CCC(c3cnccn3)CC2)cc1,90.65
16,Cc1cc(C(=O)N2CCO[C@H]3[C@H](Oc4ccccn4)CC[C@@H]32)c(C)[nH]1.O=C(O)C(F)(F)F,-3.803
17,CCN1CCC(NC(=O)CN2CCCC2Cn2cccn2)CC1 (stereo unspecified),18.69
18,COCC(c1ccccn1)N(C)C(=O)c1cc(-c2ccccc2O)n[nH]1 (stereo unspecified),-8.202

row,Structure (SMILES),Percent Effect [%]
1,Cc1cnn(C2CCCN(C(=O)c3cc(-c4cccs4)n[nH]3)C2)c1 (stereo unspecified),-22.99
2,COCCOC(=O)N1CC2=CC(C)(C)COc3ccc(OC)c(c32)C1,110
3,CCc1nn(C)c(Cl)c1CN1CCN(c2ccc(Cl)nn2)CC1,-2.423
4,CCN(Cc1cnn(CC)c1)C(=O)Cn1c(=O)ccc2ccccc21,8.668
5,O=C(CC1CC1)N1CCCn2nnc(CNc3ncccn3)c2C1,92.45
6,NC(=O)NC(=O)CCN1CCN(CC2CC2)c2ccccc21,-1.129
7,CNC(=O)Cc1ccccc1NC(=O)C1CCCC1,5.338
8,Cc1cccc(CN2CCC3(CCCN(C(=O)c4ccsc4)C3)C2=O)n1.O=C(O)C(F)(F)F (stereo unspecified),-5.258
9,Cc1cc(C(F)F)nn1C(C)C(=O)NCc1ncc[nH]1 (stereo unspecified),132.9
10,O=C(c1ncoc1C1CCCO1)N1CC2(CCCC2)c2ccccc21 (stereo unspecified),-7.876
11,CC(C(=O)NC1(C#N)CCCCC1)N1CCc2c(ncn2C2CC2)C1 (stereo unspecified),2.173
12,CNCCNc1nccc(-c2cn(C)nc2C)n1,0.09563
13,Cc1cccc(-n2cc(CN3CCN(C)[C@@H]4CS(=O)(=O)C[C@@H]43)cn2)c1,-4.421
14,CN(C)C(CNC(=O)NCc1cc[nH]n1)c1ccco1 (stereo unspecified),-4.793
15,COc1cc(C(=O)N(Cc2cnn(C)c2)C(C)C)ccc1C,113.7
16,CN(C)[C@@H]1CO[C@H](CNC(=O)c2cccs2)[C@H]1O,5.998
17,COCCC(=O)N1CCC(NC(=O)c2cscc2C)CC1,4.5
18,Cc1nn(C)c(C)c1C1COCCN1C(=O)NC1CC1 (stereo unspecified),-3.324
